This note sets out measurements from ChEMBL document CHEMBL3988442, “University of Dundee, Small-Polar-MMV Screening Library” (2021).

For some assays here: Measured potencies and affinities stand elsewhere.

Holding throughout (design): scale not given: direction of the effect not stated beside the values
Experiment [1] has as its target Protein translocase subunit SecA (Escherichia coli (strain K12)) (UniProt P10408). The experiment in a line: Assay to Identify E. coli SecA ATPase Inhibitors. The settings on record: 30 µM. In kind it is functional.
Experiment [2] deals with T1, Ubiquitin-activating enzyme e1, putative (Leishmania donovani (strain BPK282A1)) (UniProt E9BSI1).
T1 sequence (whole entry): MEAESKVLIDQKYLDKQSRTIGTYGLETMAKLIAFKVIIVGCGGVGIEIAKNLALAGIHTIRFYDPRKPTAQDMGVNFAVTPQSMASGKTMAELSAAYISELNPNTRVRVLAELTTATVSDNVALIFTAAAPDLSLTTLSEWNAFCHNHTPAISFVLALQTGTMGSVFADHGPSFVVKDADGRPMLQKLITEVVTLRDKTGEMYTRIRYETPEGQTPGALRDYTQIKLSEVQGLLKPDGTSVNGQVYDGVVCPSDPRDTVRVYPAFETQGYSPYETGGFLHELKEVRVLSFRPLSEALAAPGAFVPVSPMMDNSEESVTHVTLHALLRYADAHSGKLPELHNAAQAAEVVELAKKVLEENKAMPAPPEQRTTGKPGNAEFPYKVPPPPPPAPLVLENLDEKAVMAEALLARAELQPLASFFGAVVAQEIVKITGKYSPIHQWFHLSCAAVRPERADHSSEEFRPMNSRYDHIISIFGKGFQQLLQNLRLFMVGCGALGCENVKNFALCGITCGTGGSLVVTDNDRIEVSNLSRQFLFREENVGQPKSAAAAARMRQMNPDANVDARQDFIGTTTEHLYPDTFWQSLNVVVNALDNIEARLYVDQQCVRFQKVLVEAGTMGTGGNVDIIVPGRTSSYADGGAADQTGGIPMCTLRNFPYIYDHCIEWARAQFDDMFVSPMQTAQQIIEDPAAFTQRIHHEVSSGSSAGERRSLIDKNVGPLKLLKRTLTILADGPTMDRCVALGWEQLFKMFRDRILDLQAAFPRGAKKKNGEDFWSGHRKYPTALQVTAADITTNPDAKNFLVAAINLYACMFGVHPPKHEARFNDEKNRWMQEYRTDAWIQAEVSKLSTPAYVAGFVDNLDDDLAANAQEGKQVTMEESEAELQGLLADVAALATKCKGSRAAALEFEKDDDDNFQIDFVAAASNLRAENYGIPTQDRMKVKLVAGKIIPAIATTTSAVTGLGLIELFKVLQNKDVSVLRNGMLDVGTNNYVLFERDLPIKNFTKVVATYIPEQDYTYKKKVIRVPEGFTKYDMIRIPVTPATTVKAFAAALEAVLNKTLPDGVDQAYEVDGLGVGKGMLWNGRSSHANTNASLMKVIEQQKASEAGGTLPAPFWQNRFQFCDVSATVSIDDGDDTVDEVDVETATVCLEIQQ
The experiment in a line: Leishmania donovani Ubiquitin Activating Enzyme (LdE1). Type of experiment: functional. The settings on record: 30 µM.

For experiment [3], the target named is AMP-activated protein kinase, AMPK (Homo sapiens) (UniProt P54646+O43741+P54619+Q9UGJ0+Q9Y478+Q13131+Q9UGI9). Kind of experiment: AMP-dependent Kinase enzyme assay. An in vitro enzyme assay that detects ADP turnover that is directly proportional to AMPK activity. This uses naive AMPK that is activated during the assay with MK-8722. The settings on record: 30 µM. Type of experiment: functional.

For experiment [4], the target named is Sialic acid-binding Ig-like lectin 9 (Homo sapiens) (UniProt Q9Y336). The experiment in a line: Hs-Siglec9 ALPHAscreen SOP 20170721. To be noted: 10 µM. On the technique in general: Alpha assays give light when donor and acceptor beads are brought close together.
Sialic acid-binding Ig-like lectin 9 (Homo sapiens), sequence (Q9Y336 whole entry): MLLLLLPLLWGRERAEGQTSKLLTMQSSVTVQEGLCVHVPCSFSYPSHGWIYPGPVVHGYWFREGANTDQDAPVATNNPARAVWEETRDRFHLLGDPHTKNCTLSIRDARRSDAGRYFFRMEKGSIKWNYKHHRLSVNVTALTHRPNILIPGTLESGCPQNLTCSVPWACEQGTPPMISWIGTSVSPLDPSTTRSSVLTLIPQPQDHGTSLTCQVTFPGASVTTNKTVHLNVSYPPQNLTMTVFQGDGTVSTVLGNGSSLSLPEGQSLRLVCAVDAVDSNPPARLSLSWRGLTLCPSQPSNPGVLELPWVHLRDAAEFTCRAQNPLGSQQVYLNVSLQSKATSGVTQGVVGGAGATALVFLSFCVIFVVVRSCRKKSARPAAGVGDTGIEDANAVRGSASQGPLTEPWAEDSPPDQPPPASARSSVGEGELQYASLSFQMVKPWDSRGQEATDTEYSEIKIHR
The subject of a further experiment is Trypanosoma cruzi. Kind of experiment: Trypanosoma cruzi phosphomannomutase and mannose-1-phosphate guanylyltransferase assay. Type of experiment: functional. The settings on record: 10 µM.
The target in experiment [5] is T2, Arginase-2, mitochondrial (Homo sapiens) (UniProt P78540).
T2 sequence (whole entry): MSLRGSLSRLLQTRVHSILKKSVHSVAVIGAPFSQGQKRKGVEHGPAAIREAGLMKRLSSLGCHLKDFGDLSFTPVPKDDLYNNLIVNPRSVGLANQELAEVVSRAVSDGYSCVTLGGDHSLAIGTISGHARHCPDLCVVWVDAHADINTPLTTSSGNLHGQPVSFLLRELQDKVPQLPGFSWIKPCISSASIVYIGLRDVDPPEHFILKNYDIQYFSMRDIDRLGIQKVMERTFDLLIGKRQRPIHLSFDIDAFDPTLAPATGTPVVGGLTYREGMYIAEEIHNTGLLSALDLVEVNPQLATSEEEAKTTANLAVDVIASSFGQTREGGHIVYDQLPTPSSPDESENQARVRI
The experiment in a line: in vitro enzyme assay to detect the production of urea directly proportional to the activity of Arginase II. Further: in the data most compounds retested in dose-response had high values. The settings on record: 33.3 µM. In kind it is functional.

Experiment [6] addresses T3, Proteasome subunit beta (Trypanosoma cruzi) (UniProt O96673).
T3 sequence (whole entry): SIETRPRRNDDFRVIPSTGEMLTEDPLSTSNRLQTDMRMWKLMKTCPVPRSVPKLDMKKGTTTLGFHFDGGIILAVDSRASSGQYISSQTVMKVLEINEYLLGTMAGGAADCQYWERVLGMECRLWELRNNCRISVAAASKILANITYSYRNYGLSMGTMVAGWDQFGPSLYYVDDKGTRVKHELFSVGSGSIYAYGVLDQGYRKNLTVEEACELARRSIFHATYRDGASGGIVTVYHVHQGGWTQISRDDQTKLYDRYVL
The experiment in a line: Trypanosoma cruzi proteasome chymotrypsin-like activity (TcProtChymo) assay. Further: in the data most compounds retested in dose-response had high values. The settings on record: 9.37 µM. Type of experiment: functional.

For another experiment, the species on record is Homo sapiens. Kind of experiment: To identify inhibition of the IFN signalling (Jak-Stat) pathway via expression of an eGFP reporter gene under the control of an IFN-stimulated response element (ISRE) containing MxA promoter. In kind it is functional. To be noted: 30 µM. On the technique in general: A reporter such as luciferase makes a cellular process visible.

Experiment [7] deals with T4, Tyrosyl-tRNA synthetase, putative (Trypanosoma cruzi (strain CL Brener)) (UniProt Q4DSP6).
T4 sequence (whole entry): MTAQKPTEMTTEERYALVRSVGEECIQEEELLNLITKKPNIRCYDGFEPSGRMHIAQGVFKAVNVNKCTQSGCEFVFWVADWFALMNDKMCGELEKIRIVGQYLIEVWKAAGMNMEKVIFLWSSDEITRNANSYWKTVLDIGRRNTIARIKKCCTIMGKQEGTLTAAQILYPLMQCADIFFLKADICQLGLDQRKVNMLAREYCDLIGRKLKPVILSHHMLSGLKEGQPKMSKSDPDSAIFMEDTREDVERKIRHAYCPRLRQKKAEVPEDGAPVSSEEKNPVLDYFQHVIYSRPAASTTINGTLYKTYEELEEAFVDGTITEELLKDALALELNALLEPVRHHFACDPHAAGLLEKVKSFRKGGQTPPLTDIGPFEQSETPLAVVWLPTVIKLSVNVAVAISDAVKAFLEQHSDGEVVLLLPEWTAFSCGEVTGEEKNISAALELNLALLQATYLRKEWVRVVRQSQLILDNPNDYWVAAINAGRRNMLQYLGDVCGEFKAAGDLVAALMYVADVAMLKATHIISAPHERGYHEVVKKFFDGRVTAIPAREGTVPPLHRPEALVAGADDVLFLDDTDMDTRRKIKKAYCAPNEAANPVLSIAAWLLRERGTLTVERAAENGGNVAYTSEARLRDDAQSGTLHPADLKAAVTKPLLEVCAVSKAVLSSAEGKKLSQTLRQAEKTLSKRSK
Kind of experiment: Trypanosoma cruzi tyrosyl tRNA synthetase (TcYRS) _High Tyrosine SOP. Further: in the data most compounds retested in dose-response had high values. In kind it is functional. The settings on record: 30 µM.

Experiment [8] concerns the target T4, Tyrosyl-tRNA synthetase, putative (Trypanosoma cruzi (strain CL Brener)). Kind of experiment: Trypanosoma cruzi tyrosyl tRNA synthetase (TcYRS) SOP. Type of experiment: functional. The settings on record: 30 µM.
Experiment [9] concerns the target Chromo domain-containing protein 1 (Saccharomyces cerevisiae (strain ATCC 204508 / S288c) (Baker's yeast)) (UniProt P32657). Kind of experiment: ScCHD-1 Enzyme Inhibition Assay. Further: in the data most compounds retested in dose-response had high values. In kind it is functional. The settings on record: 30 µM.

Protein translocase subunit SecA (Escherichia coli (strain K12)), sequence (P10408 whole entry): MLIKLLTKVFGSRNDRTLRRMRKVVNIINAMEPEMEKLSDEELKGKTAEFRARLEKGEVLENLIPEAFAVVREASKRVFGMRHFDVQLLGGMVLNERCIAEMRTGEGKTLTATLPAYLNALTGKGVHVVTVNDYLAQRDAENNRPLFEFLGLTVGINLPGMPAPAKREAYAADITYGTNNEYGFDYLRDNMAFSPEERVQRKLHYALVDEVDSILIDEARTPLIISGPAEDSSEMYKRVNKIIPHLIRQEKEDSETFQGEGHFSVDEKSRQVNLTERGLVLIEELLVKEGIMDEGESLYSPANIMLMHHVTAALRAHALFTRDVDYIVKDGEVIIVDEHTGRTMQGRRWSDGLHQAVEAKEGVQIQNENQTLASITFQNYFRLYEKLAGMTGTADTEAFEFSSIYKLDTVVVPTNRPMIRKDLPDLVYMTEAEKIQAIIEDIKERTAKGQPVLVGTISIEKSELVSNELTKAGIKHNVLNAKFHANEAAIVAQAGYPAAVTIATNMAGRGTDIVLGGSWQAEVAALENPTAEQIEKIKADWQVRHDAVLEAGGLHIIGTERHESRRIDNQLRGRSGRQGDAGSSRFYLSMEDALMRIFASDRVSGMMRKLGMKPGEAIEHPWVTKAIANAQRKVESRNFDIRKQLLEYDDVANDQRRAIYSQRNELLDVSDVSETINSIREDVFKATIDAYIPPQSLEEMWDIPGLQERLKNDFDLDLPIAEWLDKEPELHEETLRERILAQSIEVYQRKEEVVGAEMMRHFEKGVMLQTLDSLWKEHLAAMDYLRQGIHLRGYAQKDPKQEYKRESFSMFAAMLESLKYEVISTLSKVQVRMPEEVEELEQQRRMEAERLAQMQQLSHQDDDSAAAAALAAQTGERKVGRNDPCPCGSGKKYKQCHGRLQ
Chromo domain-containing protein 1 (Saccharomyces cerevisiae (strain ATCC 204508 / S288c) (Baker's yeast)), sequence (P32657 whole entry, the tested form may be a part): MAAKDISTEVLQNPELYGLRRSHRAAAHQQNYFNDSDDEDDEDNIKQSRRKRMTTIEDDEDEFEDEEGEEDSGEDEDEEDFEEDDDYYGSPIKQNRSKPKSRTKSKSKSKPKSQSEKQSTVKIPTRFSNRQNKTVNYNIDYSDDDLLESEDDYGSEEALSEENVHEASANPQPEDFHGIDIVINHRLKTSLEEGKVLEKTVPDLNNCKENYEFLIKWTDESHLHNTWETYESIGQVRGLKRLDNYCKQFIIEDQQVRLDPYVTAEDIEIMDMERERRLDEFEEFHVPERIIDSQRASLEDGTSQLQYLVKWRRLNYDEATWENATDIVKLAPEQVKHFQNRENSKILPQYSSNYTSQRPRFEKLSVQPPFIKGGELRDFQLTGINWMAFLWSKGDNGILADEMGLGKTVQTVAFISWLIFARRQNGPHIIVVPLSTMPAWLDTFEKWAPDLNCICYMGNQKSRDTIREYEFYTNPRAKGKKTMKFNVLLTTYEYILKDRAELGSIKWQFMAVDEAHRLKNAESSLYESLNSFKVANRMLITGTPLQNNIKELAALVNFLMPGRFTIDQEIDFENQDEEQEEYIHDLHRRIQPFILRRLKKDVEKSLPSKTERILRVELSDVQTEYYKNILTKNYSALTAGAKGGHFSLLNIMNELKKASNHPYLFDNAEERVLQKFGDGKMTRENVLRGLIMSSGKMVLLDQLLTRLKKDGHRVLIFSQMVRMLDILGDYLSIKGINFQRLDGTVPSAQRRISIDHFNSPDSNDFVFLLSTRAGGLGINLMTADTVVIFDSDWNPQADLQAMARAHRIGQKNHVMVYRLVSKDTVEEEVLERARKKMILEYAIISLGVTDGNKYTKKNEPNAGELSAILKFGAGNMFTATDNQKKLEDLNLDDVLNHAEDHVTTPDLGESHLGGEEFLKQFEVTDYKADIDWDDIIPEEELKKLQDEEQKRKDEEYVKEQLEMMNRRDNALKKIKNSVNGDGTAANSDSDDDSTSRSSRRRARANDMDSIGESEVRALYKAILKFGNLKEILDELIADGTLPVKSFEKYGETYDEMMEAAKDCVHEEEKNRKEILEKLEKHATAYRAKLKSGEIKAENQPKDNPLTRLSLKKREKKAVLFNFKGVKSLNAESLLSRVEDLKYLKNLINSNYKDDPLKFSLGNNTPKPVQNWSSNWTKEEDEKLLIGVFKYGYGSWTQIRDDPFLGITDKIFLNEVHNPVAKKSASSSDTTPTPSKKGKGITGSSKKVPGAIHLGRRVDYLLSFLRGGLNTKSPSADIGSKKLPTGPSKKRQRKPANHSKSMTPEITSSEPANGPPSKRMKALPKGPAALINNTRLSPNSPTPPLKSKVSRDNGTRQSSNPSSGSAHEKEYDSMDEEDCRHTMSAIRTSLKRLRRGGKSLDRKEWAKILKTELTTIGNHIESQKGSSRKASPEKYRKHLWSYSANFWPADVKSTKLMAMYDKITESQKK

Take `Cc1ccc(C(=O)N2CCN(C(=O)NC(C)Cn3ccnc3)CC2)o1` (stereo not given): the Percent Effect in experiment [1] was -1.19%; in experiment [2], 10.5%; in [3] it was 2.03%; in [4] it was 13.1%; in the experiment on Trypanosoma cruzi it was 3.38%; in experiment [5], 2.3%. The Percent Effect in experiment [6] is 4.51%; in the experiment listed under Homo sapiens, 18.1%; in experiment [7], 3.43%; in [8], 19.5%; in [9], -13.5%.
Regarding `Cc1cccc(-c2ccc(C(=O)NCC3CCOC3)c(=O)[nH]2)c1` (stereo not given), the Percent Effect in [1] is -2.02%; in experiment [2], 10.8%; in experiment [3], -7.21%; in experiment [4] it was 7.34%; with Trypanosoma cruzi, -0.472%; in experiment [5], -4.41%. In addition, the Percent Effect in experiment [6] was -0.18%; in the experiment filed under Homo sapiens it was 12.2%; in experiment [7], 5.42%; in [8], 11.1%; in experiment [9], -8.03%.
In the case of `CC(NC(=O)NCCOc1ccc(F)c(F)c1)c1nncn1C` (stereo not given), the Percent Effect in experiment [1] was -3.44%; in experiment [2] it was 5.2%; in experiment [3], 2.42%; in [4] it was 5.57%; in the experiment with Trypanosoma cruzi, 7.15%; in experiment [5], 2.74%. Moreover, the Percent Effect in experiment [6] was 12.5%; in the experiment filed under Homo sapiens it was 16.9%; in experiment [7] it was 4.76%; in experiment [8], 9.41%; in experiment [9], -12.3%.
For the compound `COc1ccc(-c2nnc(SC(C)C(=O)NC3CC3)[nH]2)c(OC)c1` (stereo not given), the Percent Effect in [1] was -8.04%; in [2], 15.8%; in experiment [3] it was 1.94%; in [4] it was -2.88%; in the experiment on Trypanosoma cruzi, 2.63%; in [5], -2.37%. In addition, the Percent Effect is 13.3% in experiment [6]; 71.7% in the experiment filed under Homo sapiens; 6.38% in experiment [7]; 18.2% in experiment [8]; -7.11% in experiment [9].
`CCn1nc(CC(C)C)cc1C(=O)NCCCOC`: the Percent Effect in experiment [1] was -2.12%; in experiment [2], 6.94%; in experiment [3], 0.357%; in experiment [4], 4.91%; in the experiment on Trypanosoma cruzi it was 0.291%; in experiment [5], 4.86%. Further, the Percent Effect in experiment [6] turned out to be 15.8%; in the experiment filed under Homo sapiens it was 3.12%; in experiment [7], 5.26%; in experiment [8], 7.69%; in [9], 0.96%.
Regarding `COc1ccc(C2CCCN2C(=O)NCCNc2ncccn2)cc1` (stereo not given), the Percent Effect is 0.96% in experiment [1]; 2.74% in [2]; -8.6% in experiment [3]; -2.28% in [4]; -7.83% with Trypanosoma cruzi; 6.36% in [5]. Further, the Percent Effect is 19.3% in [6]; 16.6% in the experiment listed under Homo sapiens; 5.38% in experiment [7]; 12.5% in experiment [8]; -6.8% in [9].
Consider `Cc1cnc(N2CCC3(CCCN(c4ccc(C)nn4)C3)C2)nc1` (stereo not given), for which the Percent Effect in experiment [1] was 1.3%; in [2], 11%; in experiment [3] it was 1.6%; in [4], 7.43%; in the experiment on Trypanosoma cruzi it was -6.35%; in [5], -21.6%. Also, the Percent Effect was 13.1% in experiment [6]; 33.6% in the experiment listed under Homo sapiens; 6.25% in [7]; 13.6% in [8]; -5.51% in experiment [9].
In the case of `CCCS(=O)(=O)N1C[C@H]2OC(=O)N(CCc3cccc(Cl)c3)[C@H]2C1`, the Percent Effect in [1] is -5.06%; in experiment [2] it was 2.67%; in experiment [3] it was -2.35%; in experiment [4] it was -2.36%; with Trypanosoma cruzi, -3.21%; in experiment [5], -2.08%. The Percent Effect is 5.93% in experiment [6]; 16.4% in the experiment filed under Homo sapiens; -0.546% in experiment [7]; 3.7% in experiment [8]; -2.16% in experiment [9].
For `Cc1cccc(S(=O)(=O)NCC(C)N2CCN(C)CC2)c1Cl` (stereo not given), the Percent Effect was -5.19% in experiment [1]; 2.6% in experiment [2]; -2.53% in [3]; -0.382% in experiment [4]; -0.492% in the experiment with Trypanosoma cruzi; -2.76% in experiment [5]. For the same compound, the Percent Effect is 2.83% in experiment [6]; 7.45% in the experiment filed under Homo sapiens; 0% in experiment [7]; 3.7% in experiment [8]; 0.187% in experiment [9].
Take `Cc1nnc([C@@H]2CC[C@@H]3[C@@H](CCN3S(=O)(=O)c3cccnc3)O2)o1`: the Percent Effect in experiment [1] was -6.5%; in experiment [2], 10.8%; in [3] it was 7.11%; in experiment [4] it was -2.36%; in the experiment on Trypanosoma cruzi, -1.07%; in experiment [5], 6.05%. In addition, the Percent Effect in experiment [6] is 15.7%; in the experiment listed under Homo sapiens, -6.25%; in experiment [7], 15.1%; in experiment [8] it was 12.8%; in experiment [9], -1.2%.
